Reference: ChEMBL document CHEMBL4513216, “Probing the Open Global Health Chemical Diversity Library for Multistage-Active Starting Points for Next-Generation Antimalarials” (ACS Infect Dis, 2020)
Out of some 69,000 compounds screened, about 8,600 (12%) showed an effect of 50% or more. This excerpt belongs to a sample that is enriched for strong results.

These compounds were tested on Plasmodium berghei (assay: Screen against P. berghei liver stage (PbLuc), transformed with Luciferase, at 10uM). Details: tested at 10 uM.
Assay type: functional, HepG2

Row | Structure (SMILES) | INHIBITION [%]
1 | COCCn1cncc1-c1nc2c([nH]1)CC(C)(C)CNC2=O | -27.6
2 | Cc1cn2c(n1)C(CNCc1ccc(C)s1)CCC2 (centres undefined) | 51.1
3 | c1ccc(CN2CCC(NCCSc3ncn[nH]3)C2)cc1 (centres undefined) | 42.3
4 | Cc1nc(C(C)(C)C)sc1C(=O)NCCn1ccnc1 | 30.9
5 | Cc1cnn(C2CCCN(C(=O)c3cccc4c3OCO4)C2)c1 (centres undefined) | 56.6
6 | Cc1nn(C)cc1S(=O)(=O)N(CCc1ccccc1)Cc1ccn(C)n1 | 26.75
7 | c1csc(CN2CCc3onc(Cn4cccc4)c3C2)c1 | 2.41
8 | CC(C(=O)NCc1ccc2c(c1)OCCO2)n1cncn1 (centres undefined) | 46.6
9 | CCNc1ccnc(NCC2(N(C)C)CCOCC2)n1 | 39
10 | Cc1cc(C(=O)NS(=O)(=O)Cc2ccon2)c(C)o1 | 44.2
11 | Cc1noc([C@H]2C[C@H]3OCC[C@H]3N(S(C)(=O)=O)C2)n1 | -31.3
12 | O=C(CN1CCCCC1Cn1cncn1)NCCOc1ccccc1 (centres undefined) | 0.411
13 | COc1ccc(N2CCC(N3C[C@H](NC(C)=O)[C@@H](C(C)C)C3)CC2)cc1 | 33
14 | O=S(=O)(c1ccc(-c2cnco2)cc1)N1CCCC2(CCNCC2)CC1 | 52.7
15 | CC(=O)N1N=C(c2ccccc2)OC1C(=O)NCCc1ccc(Cl)cc1 (centres undefined) | -53.7
16 | CCC(CNC(=O)COC)Oc1cccc(F)c1 (centres undefined) | 26.7
17 | CCn1[nH]c(C)c2c(C(F)(F)C(F)(F)F)cc(=O)nc1-2 | 50.5
18 | Cc1nnc([C@]23COC[C@H]2CN(Cc2cnn(C)c2)C3)o1 | 23.1
19 | Cc1cc(N(C)C)nc(N(C)Cc2csc(C)n2)n1 | -3.35
20 | COCCNC(=O)C1CN(Cc2ccncc2)Cc2ccnn2C1 (centres undefined) | 89.3
21 | Cc1nc(C(=O)N2CCN(S(C)(=O)=O)CC2)c(-c2ccccc2Cl)s1 | 23
22 | CNc1nc(C2CCCN2)nc2c1CCN(S(=O)(=O)C1CCCCC1)C2 (centres undefined) | -44.8

Row | Structure (SMILES) | INHIBITION [%]
23 | CCc1c(C)nc2n(c1=O)CC(C(=O)Nc1ccccc1C)CS2 (centres undefined) | 42.4
24 | COc1ccc(C2CCCN2Cc2nc3c(cnn3C)c(=O)[nH]2)cc1 (centres undefined) | -5.25
25 | CCOC(=O)C(C)NC(=O)N1CCN(c2nc3ccccc3n2C)CC1 (centres undefined) | 45
26 | Cc1nc(C)n(CC2CCCN2Cc2nc3ccccc3o2)n1 (centres undefined) | 33.8
27 | Fc1ccccc1Cn1c(C2CCNCC2)cc2cccnc21 | 52.55
28 | CC(c1nccs1)n1cc(-c2cc(CN3CCCCC3)cs2)nn1 (centres undefined) | 21.5
29 | O=C(CN1C(=O)CCNC1=O)N1CCOC(c2ccc(F)cc2)C1 (centres undefined) | -141
30 | c1cnc2[nH]c(C3CCCNC3)c(CN3CCCOCC3)c2c1 (centres undefined) | -15.3
31 | O=C(O)C1(Oc2ccc(Cl)cc2)CCN(C2CCOCC2)CC1 | 24.7
32 | CN(C)CCOc1cccc(CN2CCCC3(C2)CN(C)C(=O)O3)c1 (centres undefined) | 20.9
33 | Cc1ccc(CN2C[C@H](NC(=O)c3nccn3C)[C@H]3OCCC[C@H]32)o1 | 75.6
34 | CCCOCC(=O)N1CCCN(Cc2csc(CC)n2)CC1 | 1.75
35 | CCc1cc(=O)n(CC(=O)N2CCCCC2)c(-c2cccc(F)c2)n1 | 44.1
36 | O=C(O)c1ccn(-c2cccc(NC(=O)c3ccccc3Cl)c2)n1 | 52.6
37 | c1ccc2c(NCC3(N4CCOCC4)CCSC3)ncnc2c1 (centres undefined) | 94.5
38 | O=C(c1cccnc1)N1C[C@H]2CN(Cc3cccc(F)c3)C(=O)[C@H]2C1 | -55.2
39 | O=C(c1ccco1)N1C[C@@H]2CN(c3ccccn3)C[C@@H]2C1 | 5.04
40 | O=C(Cc1cccc(F)c1)N1CCN2C[C@H](Oc3cncnc3)C[C@H]2C1 | 39.4
41 | CCN1CCn2c(C)cnc2C12CCN(C(=O)c1ccc(Cl)cc1)CC2 | 31.9
42 | CN1Cc2ccccc2CC2(CCN(Cc3nccn3C)CC2)C1=O | 34.5
43 | CC(Oc1ccccc1)C(=O)N1CCCN(Cc2cscn2)CC1 (centres undefined) | 27.25
44 | Cc1nnc(N2CCCC3(CN(Cc4cccnc4)CCO3)C2)o1 (centres undefined) | 22.2

Row | Structure (SMILES) | INHIBITION [%]
45 | CC(=O)N1N=C(COc2ccc(Cl)cc2)OC1c1ccccc1 (centres undefined) | 68.9
46 | CCOc1ncccc1C(=O)N1CCCC1c1c(C)nn(C)c1OC (centres undefined) | 32.4
47 | Cn1nc(Cn2cccc2)c2c1CN(Cc1ccsc1)C2 | -5.08
48 | CCCS(=O)(=O)N1CCn2cc(CNc3ccccn3)nc2C1 | 23.3
49 | CC(C)=CCN1C(=O)[C@@H]2CC[C@H]1CN(C(=O)CCc1nnc(Cl)[nH]1)C2 | -15.3
50 | CSCCC(=O)N1CC[C@@H](N2CCN(c3ccccc3F)CC2)[C@H](O)C1 | 48.9
51 | O=C(CN1CCS(=O)(=O)CC1)NC1CCCc2ccccc21 (centres undefined) | -17.2
52 | CC(C)CCC(=O)N1CCCC2(CCN(Cc3ccccc3C#N)C2)C1 (centres undefined) | 1.71
53 | CCN1CCN(C2CCN(Cc3nc(C)c(C)o3)CC2)C1=O | 44.1
54 | Cn1c(=O)c2c(n3ncnc13)NC(=O)CC2c1cccc(F)c1 (centres undefined) | 41.6
55 | Cc1nccn1CCCn1cncc1-c1ccc2c(c1)CCC(C)N2C (centres undefined) | 87.7
56 | C[C@@H]1C[C@@H]2CCN(Cc3ccccn3)C[C@H]2O1 | 55.5
57 | CCC(C)NC(=O)c1ccc(NC(=O)CCc2ccncc2)c(C)c1 (centres undefined) | 39
58 | COCC(=O)NCc1cc(=O)n2c(n1)CN(CC1CC1)CCC2 | 26.7
59 | NC(=O)c1ccccc1Oc1cnc(C2CCCN2)cn1 (centres undefined) | -38.3
60 | c1nc2c(c(NCCCn3cncn3)n1)CCN(CC1CCOC1)CC2 (centres undefined) | 31.6
61 | CNC(=O)c1cccc(NC(=O)c2ccnc(N(C)C)c2)c1C | 53.9
62 | Cc1ccncc1C(=O)N1CCCC(C(=O)CCc2ccccc2)C1 (centres undefined) | -34.8
63 | OC1(Cn2ccc3ncccc32)CCN(Cc2cccnc2)CC1 | 35.2
64 | O=C(NCCc1coc(-c2ccccc2)n1)NC1CC1 | 44.1
